What all share (assay): log2 fold change, soluble protein after heating vs DMSO (PISA); higher = thermal stabilisation; K562 lysate, 10 uM; active = over 0.2 and 3.5 SD of the protein, either way, in both replicates (recomputed)
Compound in assay [1]: C1=CC=C(C=C1)[C@H](COC2=CC3=C(C=C2)NC(=O)N3)NC(=O)C4=CC=CN(C4=O)CC5=CC(=C(C=C5)F)F
Summed up: (§1)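 Values give the log-two fold change in thermal stability against solvent controls, from duplicates. Crude K562 extract at 1 mg/mL protein, made by dounce homogenisation in PBS pH 7.4 with 1 mM MgCl2, was treated with 10 μM compound for 30 min. After 3 min heating across 48°C-58°C, aliquots were pooled, adjusted to 0.5% NP-40 at 4°C and centrifuged at 21,000xg for 90 min. The supernatant was measured by TMTpro 16plex LC-MS/MS with channel sums equalised.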

Compound in assay [2]: CC1=C(SC2=C1C(=N[C@H](C3=NN=C(N32)C)CC(=O)N)C4=CC=C(C=C4)Cl)C
The method in brief:
as §1

Compound in assay [3]: CC1=C2C(=CC=C1)N=C(N(C2=O)C3=CC=CC=C3C)CN4C=NC5=C(N=CN=C54)N
The method in brief:
as §1

Compound in assay [4]: Cc1sc2c(c1C)C(c1ccc(Cl)cc1)=N[C@@H](CC(=O)OC(C)(C)C)c1nnc(C)n1-2
Summed up: as §1

Compound in assay [5]: c1ccc([C@@H]2C[C@H]2NC2CCNCC2)cc1
Summed up: as §1

Of roughly 8,800 targets only a part is listed; those with a hit were picked by preference. About 0.5% of all pairs of compound and target were hits. Unmarked numbers belong to inactive results.

The results in this text go back to the supplement of paper PMC10849652.

Chain of UniProt P05771 (P05771 whole entry, looked up): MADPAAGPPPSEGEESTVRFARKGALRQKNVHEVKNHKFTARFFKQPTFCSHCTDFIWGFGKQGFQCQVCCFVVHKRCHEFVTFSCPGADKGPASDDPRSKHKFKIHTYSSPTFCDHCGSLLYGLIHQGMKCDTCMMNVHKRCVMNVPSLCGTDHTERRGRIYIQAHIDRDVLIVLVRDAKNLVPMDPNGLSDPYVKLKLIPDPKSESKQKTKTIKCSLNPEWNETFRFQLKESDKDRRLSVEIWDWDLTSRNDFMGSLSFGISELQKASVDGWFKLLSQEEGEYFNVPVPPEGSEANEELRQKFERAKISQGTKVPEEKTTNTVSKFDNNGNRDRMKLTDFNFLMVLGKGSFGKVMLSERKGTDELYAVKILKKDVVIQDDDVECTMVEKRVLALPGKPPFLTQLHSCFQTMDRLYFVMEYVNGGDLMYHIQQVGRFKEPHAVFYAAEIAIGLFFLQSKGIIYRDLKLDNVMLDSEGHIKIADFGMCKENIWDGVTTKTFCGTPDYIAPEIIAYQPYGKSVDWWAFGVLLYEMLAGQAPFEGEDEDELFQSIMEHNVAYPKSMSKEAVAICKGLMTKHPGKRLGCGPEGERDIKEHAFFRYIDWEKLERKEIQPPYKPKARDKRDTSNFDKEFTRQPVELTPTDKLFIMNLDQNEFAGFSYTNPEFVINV
Chain of UniProt Q9NY27 (Q9NY27 whole entry, looked up): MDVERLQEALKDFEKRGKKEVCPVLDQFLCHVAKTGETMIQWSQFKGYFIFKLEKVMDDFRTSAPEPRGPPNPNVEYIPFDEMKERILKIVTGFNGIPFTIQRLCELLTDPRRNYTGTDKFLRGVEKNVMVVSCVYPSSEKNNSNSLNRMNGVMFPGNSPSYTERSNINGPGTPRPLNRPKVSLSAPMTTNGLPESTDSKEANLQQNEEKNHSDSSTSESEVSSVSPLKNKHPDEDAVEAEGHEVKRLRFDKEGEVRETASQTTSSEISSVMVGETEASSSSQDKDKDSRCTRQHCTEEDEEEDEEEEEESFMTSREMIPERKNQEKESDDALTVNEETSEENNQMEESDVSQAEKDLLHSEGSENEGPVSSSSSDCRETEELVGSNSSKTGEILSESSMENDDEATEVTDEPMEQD
Chain of UniProt Q93100 (Q93100 whole entry, looked up): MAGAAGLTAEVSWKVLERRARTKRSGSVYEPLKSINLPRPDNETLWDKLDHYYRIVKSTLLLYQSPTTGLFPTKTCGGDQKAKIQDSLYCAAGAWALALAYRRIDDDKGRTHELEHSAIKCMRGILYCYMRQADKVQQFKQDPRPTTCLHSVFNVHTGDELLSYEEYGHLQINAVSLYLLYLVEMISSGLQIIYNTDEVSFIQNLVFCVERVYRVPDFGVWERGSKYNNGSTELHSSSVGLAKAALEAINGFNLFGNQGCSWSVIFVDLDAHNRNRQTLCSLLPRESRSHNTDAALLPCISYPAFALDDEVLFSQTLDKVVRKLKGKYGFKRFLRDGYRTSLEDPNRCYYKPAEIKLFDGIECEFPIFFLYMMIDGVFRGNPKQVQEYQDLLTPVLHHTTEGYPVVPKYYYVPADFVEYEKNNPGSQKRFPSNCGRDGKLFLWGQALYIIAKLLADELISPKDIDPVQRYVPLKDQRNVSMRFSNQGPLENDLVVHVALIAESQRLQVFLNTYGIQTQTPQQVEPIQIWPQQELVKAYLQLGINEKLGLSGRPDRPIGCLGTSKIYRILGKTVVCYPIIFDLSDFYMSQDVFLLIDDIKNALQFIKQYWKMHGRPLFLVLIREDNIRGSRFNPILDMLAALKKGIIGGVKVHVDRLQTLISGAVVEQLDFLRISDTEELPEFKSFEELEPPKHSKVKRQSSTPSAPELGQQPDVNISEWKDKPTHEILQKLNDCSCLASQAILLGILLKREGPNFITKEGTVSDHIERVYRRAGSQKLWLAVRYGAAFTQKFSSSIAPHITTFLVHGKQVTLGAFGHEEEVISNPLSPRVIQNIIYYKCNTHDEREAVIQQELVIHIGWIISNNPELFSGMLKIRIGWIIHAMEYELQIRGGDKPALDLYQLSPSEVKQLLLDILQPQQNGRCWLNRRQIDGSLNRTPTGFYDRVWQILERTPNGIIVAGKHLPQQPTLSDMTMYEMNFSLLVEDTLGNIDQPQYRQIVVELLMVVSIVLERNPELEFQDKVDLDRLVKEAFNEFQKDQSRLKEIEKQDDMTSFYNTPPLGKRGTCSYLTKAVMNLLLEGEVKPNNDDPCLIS
Chain of UniProt Q05655 (Q05655 whole entry, looked up): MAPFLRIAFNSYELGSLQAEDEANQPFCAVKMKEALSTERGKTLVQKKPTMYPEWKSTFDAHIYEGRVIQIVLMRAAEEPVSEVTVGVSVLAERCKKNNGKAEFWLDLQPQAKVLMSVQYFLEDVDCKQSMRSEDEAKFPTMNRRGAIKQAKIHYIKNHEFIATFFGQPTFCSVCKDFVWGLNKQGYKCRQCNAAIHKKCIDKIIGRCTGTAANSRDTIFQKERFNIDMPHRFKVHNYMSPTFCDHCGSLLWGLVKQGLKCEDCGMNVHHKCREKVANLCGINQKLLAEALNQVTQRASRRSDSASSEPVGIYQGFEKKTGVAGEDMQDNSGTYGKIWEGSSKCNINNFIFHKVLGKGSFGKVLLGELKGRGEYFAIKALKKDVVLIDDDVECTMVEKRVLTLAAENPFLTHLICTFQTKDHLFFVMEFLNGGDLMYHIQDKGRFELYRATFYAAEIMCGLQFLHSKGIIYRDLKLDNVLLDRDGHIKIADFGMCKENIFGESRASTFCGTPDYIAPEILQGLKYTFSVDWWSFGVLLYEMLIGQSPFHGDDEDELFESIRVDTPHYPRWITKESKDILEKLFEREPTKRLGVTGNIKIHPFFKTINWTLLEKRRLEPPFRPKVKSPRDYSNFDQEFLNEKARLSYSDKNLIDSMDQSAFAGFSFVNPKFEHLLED
Chain of UniProt P50336 (P50336 whole entry, looked up): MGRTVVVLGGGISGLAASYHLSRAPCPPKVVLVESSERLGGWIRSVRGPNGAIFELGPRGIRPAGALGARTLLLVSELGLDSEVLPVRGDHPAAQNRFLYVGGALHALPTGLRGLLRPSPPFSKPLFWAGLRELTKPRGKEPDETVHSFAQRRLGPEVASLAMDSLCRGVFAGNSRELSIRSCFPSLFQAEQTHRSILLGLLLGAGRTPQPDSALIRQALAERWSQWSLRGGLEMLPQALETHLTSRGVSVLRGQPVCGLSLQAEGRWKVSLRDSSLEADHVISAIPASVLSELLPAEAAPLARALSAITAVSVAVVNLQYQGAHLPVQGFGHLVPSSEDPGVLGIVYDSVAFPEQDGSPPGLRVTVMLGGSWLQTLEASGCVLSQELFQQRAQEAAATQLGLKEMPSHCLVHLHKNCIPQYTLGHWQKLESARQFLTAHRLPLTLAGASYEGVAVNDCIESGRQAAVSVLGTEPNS
Chain of UniProt Q9H939 (Q9H939 whole entry, looked up): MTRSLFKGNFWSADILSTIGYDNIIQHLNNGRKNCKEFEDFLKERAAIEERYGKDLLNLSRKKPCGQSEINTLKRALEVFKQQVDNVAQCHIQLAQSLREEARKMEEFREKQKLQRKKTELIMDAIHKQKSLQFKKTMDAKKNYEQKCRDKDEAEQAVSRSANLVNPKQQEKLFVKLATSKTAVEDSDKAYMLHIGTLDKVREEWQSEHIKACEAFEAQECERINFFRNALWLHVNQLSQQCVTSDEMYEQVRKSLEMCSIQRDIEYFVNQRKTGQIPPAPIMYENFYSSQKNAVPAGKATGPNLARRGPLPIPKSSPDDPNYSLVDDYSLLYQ
Chain of UniProt Q9ULR3 (Q9ULR3 whole entry, looked up): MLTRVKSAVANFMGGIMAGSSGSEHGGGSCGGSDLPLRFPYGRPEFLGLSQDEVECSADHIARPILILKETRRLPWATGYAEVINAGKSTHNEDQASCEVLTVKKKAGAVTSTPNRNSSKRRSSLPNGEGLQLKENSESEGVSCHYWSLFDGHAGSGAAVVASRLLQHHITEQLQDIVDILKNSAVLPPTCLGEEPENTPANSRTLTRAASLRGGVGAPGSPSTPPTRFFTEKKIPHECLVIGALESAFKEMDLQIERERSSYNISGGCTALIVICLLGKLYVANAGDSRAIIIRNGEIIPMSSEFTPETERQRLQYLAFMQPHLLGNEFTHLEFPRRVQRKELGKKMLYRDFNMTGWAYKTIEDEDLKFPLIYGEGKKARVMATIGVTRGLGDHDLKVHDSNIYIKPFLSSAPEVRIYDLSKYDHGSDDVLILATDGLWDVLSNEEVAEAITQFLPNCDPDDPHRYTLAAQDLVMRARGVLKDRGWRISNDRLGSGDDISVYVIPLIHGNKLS
Chain of UniProt Q13492 (Q13492 whole entry, looked up): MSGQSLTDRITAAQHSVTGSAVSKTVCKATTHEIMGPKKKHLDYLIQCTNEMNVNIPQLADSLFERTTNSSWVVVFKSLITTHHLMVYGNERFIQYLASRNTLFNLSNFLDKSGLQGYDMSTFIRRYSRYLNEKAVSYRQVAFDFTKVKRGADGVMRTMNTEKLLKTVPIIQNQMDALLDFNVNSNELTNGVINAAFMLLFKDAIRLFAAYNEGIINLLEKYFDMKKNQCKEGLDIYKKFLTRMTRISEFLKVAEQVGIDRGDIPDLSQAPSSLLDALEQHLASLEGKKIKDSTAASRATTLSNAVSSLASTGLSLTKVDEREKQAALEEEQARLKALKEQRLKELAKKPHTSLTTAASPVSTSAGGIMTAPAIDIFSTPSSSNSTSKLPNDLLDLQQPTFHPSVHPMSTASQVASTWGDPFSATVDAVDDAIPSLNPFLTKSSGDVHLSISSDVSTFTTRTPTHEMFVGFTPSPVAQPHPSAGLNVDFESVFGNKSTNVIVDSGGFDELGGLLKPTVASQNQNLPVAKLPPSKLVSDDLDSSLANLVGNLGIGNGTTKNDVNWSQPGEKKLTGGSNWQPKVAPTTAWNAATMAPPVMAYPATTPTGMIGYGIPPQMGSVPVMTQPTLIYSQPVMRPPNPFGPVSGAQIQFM

For PPOX (UniProt P50336), the log2 fold change in assay [1] is 0.579 (active); in assay [2] it was 0.012; in assay [3], -0.009; in assay [4], -0.02; in assay [5], -0.023.

For the target PIK3CD (UniProt O00329), the log2 fold change in assay [1] was -0.053; in assay [2] it was 0.075; in assay [3], 0.443 (active); in assay [4], -0.027; in assay [5], 0.043.

PICALM (UniProt Q13492): the log2 fold change in assay [1] was -0.014; in assay [2], 0.027; in assay [3] it was 0.016; in assay [4], 0.005; in assay [5], 0.007.

For the target PPM1H (UniProt Q9ULR3), the log2 fold change was 0.011 in assay [1]; -0.023 in assay [2]; -0.008 in assay [3]; 0.062 in assay [4]; 0.05 in assay [5].

On to PPP4R2 (UniProt Q9NY27), for which the log2 fold change in assay [1] is 0.019; in assay [2], 0.025; in assay [3] it was -0.001; in assay [4] it was -0.026; in assay [5], -0.009.

For the target PRKCD (UniProt Q05655), the log2 fold change in assay [1] is 0.003; in assay [2], 0.022; in assay [3], 0.028; in assay [4], -0.003; in assay [5], 0.023.

PLA2G4B isoform 6 (UniProt P0C869): the log2 fold change in assay [1] was -0.003; in assay [2], 0.024; in assay [3], -0.052; in assay [4], 0.099; in assay [5], -0.019.

As for PRKCB isoform 2 (UniProt P05771), the log2 fold change in assay [1] was -0.007; in assay [2], -0.022; in assay [3], 0.086; in assay [4], 0.07; in assay [5], -0.005.

PLXNB2 (UniProt O15031): the log2 fold change was -0.034 in assay [1]; 0.037 in assay [2]; 0.014 in assay [3]; 0.004 in assay [4]; -0.024 in assay [5].

Take PSTPIP2 (UniProt Q9H939): the log2 fold change in assay [1] was 0; in assay [2], -0.01; in assay [3] it was 0.046; in assay [4], 0; in assay [5], 0.027.

As to PHKB isoform 3 (UniProt Q93100), the log2 fold change is 0.015 in assay [1]; 0.011 in assay [2]; 0.042 in assay [3]; -0.012 in assay [4]; -0.066 in assay [5].

On to POLR2M (UniProt P0CAP2), for which the log2 fold change was 0.026 in assay [1]; -0.005 in assay [2]; 0.025 in assay [3]; 0.024 in assay [4]; 0.005 in assay [5].

With PFKFB4 (UniProt Q16877), the log2 fold change in assay [1] is -0.066; in assay [2], 0.023; in assay [3] it was 0.059; in assay [4], -0.053; in assay [5], -0.007.
